NS1 inh = qHTS Assay for Inhibitors of Influenza NS1 Protein Function | Potency, µM (highest dose often 46.1 µM), for the others: at the top dose activity, positive = more growth | actives 0.4% (n = 270,000) | AID 2326, 2010; calls by dose curve; note: actives are rising curves; nearly all actives have a fitted effect of over 50% in size
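A cell-based growth assay was used: compounds that relieve NS1-induced slow growth of budding yeast raise OD600. Assay medium was yeast nitrogen base with ammonium sulphate and -URA supplement, pH 6.0, with 2% galactose.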
Cruzain inh noDet = qHTS Assay for Promiscuous and Specific Inhibitors of Cruzain (without detergent). Cruzipain (Trypanosoma cruzi), P25779. purified cruzain, Z-FR-AMC fluorescence, no detergent. Potency, µM, for the others: max response, negative = inhibition, usual class: inhibitors. actives 2.3% (n = 200,000). AID 1476, 2009;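 note: plate controls were enzyme without inhibitor for no effect and buffer without enzyme for full effect; nearly all actives have a fitted effect of over 40% in size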
Target sequence (P25779 123-467 limits assumed): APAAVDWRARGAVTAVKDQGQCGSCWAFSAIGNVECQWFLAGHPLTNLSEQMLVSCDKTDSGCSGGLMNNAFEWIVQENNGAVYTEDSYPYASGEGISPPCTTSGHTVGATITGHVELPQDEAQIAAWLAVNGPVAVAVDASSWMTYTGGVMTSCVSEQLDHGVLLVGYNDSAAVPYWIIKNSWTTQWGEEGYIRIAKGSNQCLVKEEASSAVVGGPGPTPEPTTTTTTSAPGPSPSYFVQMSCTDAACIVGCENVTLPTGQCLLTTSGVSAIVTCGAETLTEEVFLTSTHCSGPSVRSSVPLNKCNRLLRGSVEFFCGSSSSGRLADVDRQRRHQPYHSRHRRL
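Detergent-free condition (0.00005% Triton X-100) in acetate buffer pH 5.5 with DTT. 1.5 nM enzyme and compound were pre-mixed 15 min, then 2 uM Z-FR-AMC substrate added; reaction progress from fluorescence change between first and third reads (60 s).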
Cruzain Triton = qHTS Assay for Promiscuous and Specific Inhibitors of Cruzain (with detergent); Potency, µM, for the others: max response, negative = inhibition, actives largely listed as inhibitors; AID 1478, 2009; Cruzipain (Trypanosoma cruzi), P25779; purified cruzain, Z-FR-AMC fluorescence, 0.01% Triton; actives 0.43% (n = 200,000);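 note: plate controls were neutral wells for no effect and buffer without enzyme for full effect; nearly all actives have a fitted effect of over 40% in size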
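Read-out: AMC fluorescence (360 nm excitation, 450 nm emission), four reads over 2 min, first-to-third difference used. Conditions: cruzain 1.5 nM, Z-FR-AMC 2 uM, pH 5.5 acetate, 5 mM DTT, 0.01% Triton X-100.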
* marks the source's active call; other numbers are inactive results; ! = a repeat was not active. Shown is part of a subset that was picked to be rich in hits. Unless noted, calls come from the whole dose curve; as a rule, active = well fitted curve in the direction sought with a large enough effect; inconclusive = small, poorly fitted or top-dose-only effect, or another doubt; inactive = no such curve, though single readings can be large; an effect the other way counts as inactive or inconclusive. Potency is the fitted concentration of half-maximal effect.

Screening Cc1ccc(C)c(NC(=O)C(Sc2ncnc3ccccc23)c2ccccc2)c1 (stereo not given) returned NS1 inh 8.4%, Cruzain inh noDet 0.2% and Cruzain Triton 2.3%.
Screening CCOC(=O)C1=C(CSc2nc3c(cc2C#N)CCC3)OC(N)=C(C#N)C1c1ccccc1 (stereo not given) returned NS1 inh -4.4%, Cruzain inh noDet 0.7% and Cruzain Triton -1.9%.
Screening CC1CCN(C(c2cccs2)c2nnnn2Cc2ccccc2)CC1 (stereo not given) returned NS1 inh -48.7%, Cruzain inh noDet -12.7% and Cruzain Triton -1.9%.
Screening CCOc1ccccc1NC(=O)C1CCN(S(=O)(=O)c2ccc3[nH]c(=O)oc3c2)CC1 returned Cruzain inh noDet -1.3% and Cruzain Triton -2.0%.
`COc1ccccc1N1CCN(C(=O)C2CCN(C(=O)c3ccccc3C)CC2)CC1` gave NS1 inh 7.9%.
Cc1ccc([N+](=O)[O-])cc1S(=O)(=O)N(C(=O)c1ccncc1)c1ccc2oc3c(c2c1)CCCC3 was read as NS1 inh inconclusive, Cruzain inh noDet 12.6µM* and Cruzain Triton -1.6%.
COc1ccc(CCNC(=O)c2c(Nc3ccccc3C)sc(C(=O)c3ccccc3)c2N)cc1OC was read as Cruzain inh noDet inconclusive and Cruzain Triton -2.1%.
Screening O=C(NCc1ccco1)c1sc2ccccc2c1Cl returned NS1 inh -8.2%, Cruzain inh noDet 25.1µM* and Cruzain Triton inconclusive.
Cc1ccc(Nc2nc(-c3sc(NC(=O)c4ccc([N+](=O)[O-])cc4)nc3C)cs2)cc1 was read as NS1 inh -1.9%, Cruzain inh noDet 7.94µM* and Cruzain Triton -0.2%.
For Cc1cccc(N2CCN(C(=O)c3cnc4c(C)cccn4c3=O)CC2C)c1 (stereo not given) the results were Cruzain inh noDet 0.6% and Cruzain Triton -4.5%.
For CC(C)CC(NC(=O)C(CC(C)C)NC(=O)OC(C)(C)C)C(N)=O (stereo not given) the results were NS1 inh 1.5%, Cruzain inh noDet 15.8µM* and Cruzain Triton inconclusive.
For C=CCn1c(=NC(=O)c2sc3ccccc3c2Cl)sc2cc(S(N)(=O)=O)ccc21 the results were NS1 inh 9.8%, Cruzain inh noDet 20µM* and Cruzain Triton -25.9%.
N#Cc1cc([N+](=O)[O-])ccc1Oc1cccc(/C=N/NC(=O)c2cccc(Cl)c2)c1 was read as NS1 inh 8.4%, Cruzain inh noDet 25.1µM* and Cruzain Triton 2.2%.
`CC(/C=N/NC(=O)c1cc(-c2ccccc2)nc2ccccc12)=C\c1ccco1` gave NS1 inh 21.8%, Cruzain inh noDet inconclusive and Cruzain Triton -9.4%.
For COCCOc1cc(NC(=O)CS(=O)CC(=O)N(C)C)c(Cl)cc1Cl (stereo not given) the results were NS1 inh 0.9%.
Screening O=c1ccnc(Sc2ncccc2[N+](=O)[O-])[nH]1 returned NS1 inh -3.0%, Cruzain inh noDet 2.4% and Cruzain Triton -3.8%.
For O=C(O)/C=C/C(=O)Nc1ccccc1SC(F)(F)C(F)(F)C(F)(F)F the results were NS1 inh -3.9%.
`Cn1cc(/C=C2/SC(=O)N(CC(=O)Nc3ccc4c(c3)OCO4)C2=O)c2ccccc21` gave NS1 inh 15.8%, Cruzain inh noDet 25.1µM* and Cruzain Triton -1.2%.
`c1ccc(C2Nc3cccc4cccc(c34)N2)cc1` gave NS1 inh -18.2%.
For CCOC(=O)c1[nH]c2ccc(OC)cc2c1NC(=O)c1nonc1C the results were NS1 inh -8.6%, Cruzain inh noDet 4.1% and Cruzain Triton 6.2%.
O=C(Cc1ccccc1)Nc1nnc(-c2cccc([N+](=O)[O-])c2)s1 was read as NS1 inh -1.7%, Cruzain inh noDet 15.8µM* and Cruzain Triton -1.4%.
For Oc1c(I)cc(Cl)c2cccnc12 the results were NS1 inh -38.9%, Cruzain inh noDet 12.6µM*! and Cruzain Triton 1.9%.
`CCc1ccc2occ(CC(=O)Nc3c(C(=O)Nc4ccc(C)cc4)oc4ccccc34)c2c1` gave Cruzain inh noDet -13.1% and Cruzain Triton 0.4%.
CCN(CC(=O)NCc1ccc(Cl)cc1)C(=O)CCc1ccccc1O was read as NS1 inh 0.9%.
Screening O=C(COC(=O)CNC(=O)c1ccccc1)Nc1ccc(Cl)cc1C(F)(F)F returned NS1 inh -9.1%, Cruzain inh noDet 12.6µM* and Cruzain Triton 15.8µM*.
Screening CCC1(c2ccc(F)cc2)NC(=O)N(CC(=O)Nc2ccc(-c3nc4ccc(C)cc4s3)cc2)C1=O (stereo not given) returned NS1 inh -33.0%, Cruzain inh noDet 12.6µM* and Cruzain Triton -11.1%.
`C=CCn1c(SCC(=O)N2CCCCC2)nc(O)cc1=O` gave NS1 inh 10.2%, Cruzain inh noDet -0.7% and Cruzain Triton 4.5%.
For COc1cc(C(=O)Nc2ccccc2SCc2cc(=O)n3nc(C)sc3n2)cc(OC)c1OC the results were NS1 inh -2.3%.
`Cc1cc(C(=O)NC2CCCCC2)on1` gave NS1 inh -5.3%.
Cn1cccc1/C=C1\SC(=Nc2ccccc2)NC1=O was read as NS1 inh -10.0%.
Screening CCOC(=O)N1C2C=C(C)[C@@H]2[C@@H]2CC(=O)N21 (stereo not given in full) returned NS1 inh -1.2%, Cruzain inh noDet 12.6µM* and Cruzain Triton 14.1µM*.
For O=C(C[n+]1cccc2ccccc21)c1ccccc1 the results were NS1 inh 23.1%, Cruzain inh noDet 13.8% and Cruzain Triton -4.1%.
`COc1ccc(Cl)cc1N(CC(=O)N/N=C/c1ccc(OC(C)C)cc1)S(=O)(=O)c1ccc(C)c([N+](=O)[O-])c1` gave NS1 inh 23.1%, Cruzain inh noDet 5.01µM* and Cruzain Triton -1.8%.
For Cc1ccc(NC(=O)c2sc3nc(C)cc(C)c3c2N)cc1 the results were NS1 inh -6.4%.
O=C(O)CNC(=O)/C(=C/c1ccco1)NC(=O)/C=C/c1ccccc1 was read as NS1 inh 18.3%, Cruzain inh noDet 2.2% and Cruzain Triton -6.3%.
For Cc1cc(C)nc(SCc2nnc(SCC(=O)Nc3nc(-c4ccccc4)cs3)n2C)n1 the results were NS1 inh 17.6%, Cruzain inh noDet inconclusive and Cruzain Triton -4.8%.
Cc1ccc(-c2nnn(CC(=O)Nc3ccc(S(=O)(=O)N4CCC(C)CC4)cc3)n2)cc1 was read as NS1 inh 0.6%, Cruzain inh noDet 10µM* and Cruzain Triton 2.9%.
COc1ccc(C(=O)Nc2cc(=O)n(C)c(=O)n2C)cc1OC was read as NS1 inh -3.3%, Cruzain inh noDet -14.3% and Cruzain Triton -4.3%.
Screening CCC(=O)N1c2ccccc2CC1C(=O)NCc1ccccc1C (stereo not given) returned Cruzain inh noDet -6.1% and Cruzain Triton 0.1%.
For NS(=O)(=O)c1ccc(CCNC(=O)c2ccccc2OCc2ccc(F)cc2)cc1 the results were NS1 inh 4.6%.
For CC(=O)N1N=C(c2cccs2)CC1c1ccc(Br)cc1 (stereo not given) the results were NS1 inh -39.8%.

Screening results from PubChem BioAssay.
